The values below come from PubChem BioAssay (Tox21).

The source made the active and inactive calls. Where a call stands in place of a potency, no number is given. The call rests on the fitted dose curve.
Potency means the concentration at half of the fitted maximal effect.

For the test, the target named is Muscarinic acetylcholine receptor M1 (Homo sapiens) (UniProt P11229). The experiment in a line: Cholinergic receptor muscarinic 1 (CHRM1) small molecule agonists, cell-based qHTS assay (AID 1963589). Further: nearly all actives have a fitted effect of over 35% in size. As to conditions: CHRM1-CHO cells, agonist mode, calcium flux fluorescence; series mostly up to 76.8 µM. From the text: National Center for Advancing Translational Sciences [NCATS]
Muscarinic acetylcholine receptor M1 (Homo sapiens), sequence (P11229 whole entry, looked up): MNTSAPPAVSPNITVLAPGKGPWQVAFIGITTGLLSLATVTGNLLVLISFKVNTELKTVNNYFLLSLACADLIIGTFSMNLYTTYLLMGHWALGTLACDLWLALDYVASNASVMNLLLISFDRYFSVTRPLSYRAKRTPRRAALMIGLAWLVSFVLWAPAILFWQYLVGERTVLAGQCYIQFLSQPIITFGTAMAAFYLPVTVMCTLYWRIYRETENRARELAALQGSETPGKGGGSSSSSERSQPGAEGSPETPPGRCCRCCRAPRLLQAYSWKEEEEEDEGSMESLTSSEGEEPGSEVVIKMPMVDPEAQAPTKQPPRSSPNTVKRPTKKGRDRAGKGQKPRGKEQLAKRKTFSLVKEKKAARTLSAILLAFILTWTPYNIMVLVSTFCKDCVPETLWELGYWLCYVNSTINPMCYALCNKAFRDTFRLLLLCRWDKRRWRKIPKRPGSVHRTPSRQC
Division of Preclinical Innovation [DPI]
U.S. Environmental Protection Agency [EPA]
National Institutes of Environmental Health Sciences [NIEHS]
National Toxicology Program [NTP]
U.S. Food and Drug Administration [FDA]
The CHRM1 is a muscarinic receptor. This receptor plays a crucial role in learning and memory processes and has long been identified as a promising therapeutic target for the improvement of cognitive decline in Alzheimer's disease (AD). The CHRM1-CHO cell line stably expressing human muscarinic acetylcholine receptor M1 (CHRM1) can be used for screening agonists and antagonists of interactions between CHRM1 and its ligands. The CHRM1-CHO Calcium Flux Assay is a homogeneous fluorescence-based assay for detecting the intracellular calcium level using FDSS kinetic plate reader system.
CHRM1-CHO cells were dispensed at 1000 cells/3uL/well in 1536-well black-clear bottom plates using a Multidrop Dispenser. After the assay plates were incubated at a 37 C/5% CO2 incubator for 18 h, 3 uL of Dye Loading Buffer was transferred to the assay plate by a Flying Reagent Dispenser. The assay plates were incubated at 37 C for 1h. For agonist mode, 23 nL of compounds dissolved in DMSO, positive controls or DMSO only was transferred to the assay plate by a pin tool. […] Each test compound was measured at 15 concentrations in three independent runs.
`O=c1[nH]nc(-c2ccc([N+](=O)[O-])o2)o1`: the Potency entry was “inactive”.

Consider `Cc1ccc(C=O)cc1C`, for which the Potency entry is “inactive”.

On to `CCCCCCCCCO`, for which the Potency result is “inactive”.

With `C=C[Si](OCC)(OCC)OCC`, the Potency result is “inactive”.

As for `CCN(CC)C(=O)c1ccc(O)c(OC)c1`, the Potency result was “inactive”.

Take `CCCCC(CC)COS(=O)(=O)O` (stereo not given): the Potency entry is “inactive”.

`CCCCCC=CCC=CCCCCCCCC(=O)OCC`: the Potency entry is “inactive”.

Consider `O=c1[nH][nH]c2ccccc12`, for which the Potency entry was “inactive”.

Regarding `O=C1OC2(c3ccc(O)cc3Oc3cc(O)ccc32)c2ccc(N=C=S)cc21`, the Potency was 22.3 µM (active).

Take `CCCCCCCC/C=C/CCCCCCCC1=NCCN1CCO`: the Potency result is “inactive”.

Consider `CC(=O)C(=O)CC(C)C`, for which the Potency entry is “inactive”.

`CC(O)CC(C)O` (stereo not given): the Potency result is “inactive”.

As to `C=C(C)C(=O)OCc1ccccc1`, the Potency entry is “inactive”.

Turning to `O=C(O)[C@@H]1CSCN1`, the Potency result was “inactive”.

As to `CC(C)C(C)C`, the Potency entry is “inactive”.

As to `C=CC(C)(CCC=C(C)C)OC(=O)CC(C)C` (stereo not given), the Potency entry is “inactive”.

Turning to `CC/C=C\CC/C=C/CO`, the Potency entry is “inactive”.

As to `COC(=O)/C=C/C(C)=C\C=C\C(C)=C\C=C\C=C(C)\C=C\C=C(C)\C=C\C(=O)O`, the Potency entry was “inactive”.

Turning to `CCCCCC[C@@H](O)C/C=C\CCCCCCCC(=O)OC`, the Potency entry is “inactive”.

`Cc1nnc(SCC2=C(C(=O)O)N3C(=O)[C@@H](NC(=O)Cn4cnnn4)[C@H]3SC2)s1`: the Potency entry is “inactive”.

For `CC(C)(C)C1CCCCC1=O` (stereo not given), the Potency entry is “inactive”.

Regarding `CC(C)C(OC(=O)c1ccccc1)C(C)(C)COC(=O)c1ccccc1` (stereo not given), the Potency result was “inactive”.

Consider `Nc1ccc(N=Nc2ccc(N)cc2)cc1`, for which the Potency result is “inactive”.

As for `NS(=O)(=O)c1ccc(C(=O)O)cc1`, the Potency result is “inactive”.

Turning to `C=CC(=C)CCC=C(C)C`, the Potency result was “inactive”.

`CCCCCCCCCCCCCBr`: the Potency entry was “inactive”.

In the case of `C[C@@H](N)C(=O)O`, the Potency entry was “inactive”.

Regarding `CCCCNc1ccc(C(=O)OCCN(CC)CC)cc1`, the Potency result is “inactive”.

Regarding `CC(CN(C)C)CN1c2ccccc2CCc2ccccc21` (stereo not given), the Potency entry is “inactive”.

In the case of `CC(C)=CCNc1ncnc2c1ncn2[C@@H]1O[C@H](CO)[C@@H](O)[C@H]1O`, the Potency entry is “inactive”.

As to `CNC(=S)NN`, the Potency result is “inactive”.

As to `c1cnc(N2CCN(Cc3ccc4c(c3)OCO4)CC2)nc1`, the Potency result is “inactive”.

Turning to `CCCCCSCCCCC`, the Potency entry is “inactive”.

`CCC(=O)C1CC(C(C)C)CC=C1C` (stereo not given): the Potency result is “inactive”.

For the compound `CCCC(=O)OCC`, the Potency entry was “inactive”.

Turning to `Cc1ccccc1`, the Potency entry was “inactive”.

As for `Cc1ncc(COP(=O)(O)O)c(C=O)c1O`, the Potency result is “inactive”.

Turning to `CCCOC(OCCC)OCCC`, the Potency entry was “inactive”.

Regarding `Cc1ccc2ccc(Cl)cc2n1`, the Potency result is “inactive”.

For `O=CN(CCO)CCO`, the Potency entry was “inactive”.
